Assay [1] is described as follows: Nuclear factor erythroid 2-related factor 2/antioxidant responsive element (Nrf2/ARE) small molecule agonists: luciferase reporter gene qHTS assay in human keratinocytes (AID 1919969). Note: nearly all actives have a fitted effect of over 35% in size. Note: potency is the fitted concentration of half-maximal effect. Background: In a reporter assay the amount or activity of a reporter protein is the signal.
The target of assay [2] is Gonadotropin-releasing hormone receptor (Homo sapiens) (UniProt P30968). As to the kind of experiment: Human gonadotropin-releasing hormone receptor (GnRHR) small molecule agonists, calcium flux assay in GnRHR-HEK293 cells (AID 1920063). Note: nearly all actives have a fitted effect of over 35% in size. Note: potency is the fitted concentration of half-maximal effect. Summed up: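 GnRHR-HEK293, 1500 cells/well, 18 h 37 C/5% CO2; Ca dye 1 h 37 C; cpd pinned (DMSO), agonist mode; kinetic FL 480/540, 3 min, 1 s reads; 15 conc, n=3.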
A general note: A change in cytosolic calcium serves as a functional read-out for many receptors and channels.

Assay [3] addresses KiSS-1 receptor (Homo sapiens) (UniProt Q969F8). As to the kind of experiment: Human kisspeptin (KISS1R) small molecule agonists, calcium flux assay in KISS1R-HEK293 cells (AID 1920064; active = well fitted activation curve with a large enough effect in the repeat runs; note: potency is the fitted concentration of half-maximal effect). Summed up: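 Stable human KISS1R HEK293 line; 18 h plating, 37 C/5% CO2; calcium dye 1 h 37 C; compound pin transfer; kinetic fluorescence Ex/Em 480/540, 3 min.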
Assay [4] is described as follows: G protein-coupled receptor (GPCR) small molecule agonists, calcium flux assay: HEK293 wild type cell line counter screen (AID 1920065). The essentials: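 Kinetic fluorescence at Ex/Em 480/540, recorded every second over 3 min, served as the read-out after compound addition. Each compound was tested at 15 concentrations in triplicate on cells pre-loaded with calcium dye for 1 h.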

Assay [5] can be described thus: p53 small molecule agonists, cell-based qHTS assay with rat liver microsomes (AID 1963578). The essentials: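 Fluorescence from a beta-lactamase reporter under a p53 response element was measured after cells had been incubated 16 h at 37 C with test compound and rat liver microsomes plus NADPH (0.5 mg/mL final each).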
(Quantitative high-throughput screening tests each substance at several concentrations.)

Assay [6] deals with Muscarinic acetylcholine receptor M1 (Homo sapiens) (UniProt P11229). Briefly: Cholinergic receptor muscarinic 1 (CHRM1) small molecule antagonists, cell-based qHTS assay (AID 1963588). Note: nearly all actives have a fitted effect of over 40% in size. Summed up:
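CHRM1-CHO calcium-flux assay, antagonist mode. Cells were seeded 18 h, dye-loaded 1 h at 37 C and given compound for 5 min at RT, then acetylcholine was added at 50nM. FDSS fluorescence was read 3 min; 15 concentrations, three runs.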

Assay [7] has the same target. Briefly: Cholinergic receptor muscarinic 1 (CHRM1) small molecule agonists, cell-based qHTS assay (AID 1963589). Note: nearly all actives have a fitted effect of over 35% in size. The essentials:
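Human M1 in stable CHO line; 18 h plating, 1 h dye load 37 C; cpd added (agonist mode); Ca2+ fluorescence kinetic read, 1 s intervals; 15 conc, 3 runs.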

A short description of assay [8]: cAMP Responsive Elements (CRE) small molecule antagonists, cell-based qHTS assay (AID 1963591; active = well fitted inhibition curve with a large enough effect in the signal ratio in the repeat runs, not every such curve was filed as active; the % refers to the signal ratio). The essentials: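 Beta-lactamase reporter read by FRET substrate (LiveBLAzer B/G) after 2 h at room temperature. CRE-bla HEK293T cells had received compound plus 0.25 uM (final) NKH477 for 3 h at 37 °C.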
Assay [9] concerns the target Beta-2 adrenergic receptor (Homo sapiens) (UniProt P07550). Briefly: Adrenergic beta2 receptor (ADRB2) small molecule antagonists, cell-based qHTS assay (AID 1963592). Note: series mostly up to about 92 µM; nearly all actives have a fitted effect of over 50% in size. The essentials:
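Cells (CHO, stable ADRB2 overexpression) incubated 18-20hr at 37C; compounds added from DMSO; agonist mix (1nM isoproterenol, 100uM IBMX, 25uM Ro-20-1724) added; 0.5hr RT; d2-cAMP and anti-cAMP-cryptate added; 1hr RT; 665/615 nm read.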

In assay [10] the target is D(2) dopamine receptor (Homo sapiens) (UniProt P14416). Briefly: Dopamine D2 receptor (DRD2) small molecule agonists, cell-based qHTS assay (AID 1963594). Note: nearly all actives have a fitted effect of over 35% in size. Summed up: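 HEK293 cells stably expressing human DRD2, pre-treated with PDE inhibitor Ro20-1724 (0.1 mM final) and compound 10 min at room temperature, then stimulated with NKH477 (200nM […]) for 30 min. cAMP read by HTRF (665/620 nm).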

Assay [11] has the same target. As to the kind of experiment: Dopamine D2 receptor (DRD2) small molecule antagonists, cell-based qHTS assay (AID 1963595; active = well fitted inhibition curve with a large enough effect in the signal ratio in the repeat runs, with a control signal flat; the % refers to the signal ratio; note: potency is the fitted concentration of half-maximal effect). Summed up:
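HEK293 cells stably expressing DRD2 were preincubated with 0.1 mM Ro20-1724, then with compound for 10 min at room temperature. Cells were stimulated with 200 nM NKH477 plus 12 nM quinpirole for 30 min, and cAMP was read by HTRF.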

The nature of assay [12]: p53 small molecule agonists, cell-based qHTS assay with human liver microsomes: qHTS cell viability counter screen (AID 1963579). Note: nearly all actives have a fitted effect of over 45% in size. Note: potency is the fitted concentration of half-maximal effect. The essentials: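 Seed p53RE-bla cells at 4,000 per well; incubate 5 h at 37 C; add compound, human liver microsomes and NADPH; incubate 16 h at 37 C; add CellTiter-Glo; after 30 min at room temperature, read luminescence.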
Assay [13] can be described thus: p53 small molecule agonists, cell-based qHTS assay with rat liver microsomes: qHTS cell viability counter screen (AID 1963580). Note: nearly all actives have a fitted effect of over 45% in size. Note: potency is the fitted concentration of half-maximal effect. Summed up:
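Viability is assessed in parallel with the p53 reporter read: HCT-116 p53RE-bla cells receive compounds plus rat microsomes and NADPH (0.5 mg/mL final apiece), incubate 16 h at 37 C, and then CellTiter-Glo luminescence is recorded.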

For assay [14], the target named is Beta-2 adrenergic receptor (Homo sapiens) (UniProt P07550). Briefly: Adrenergic beta2 receptor (ADRB2) small molecule agonists, cell-based qHTS assay (AID 1963593).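 Note: CHO cells stably overexpressing human ADRB2.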 Summed up: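 CHO cells stably over-expressing ADRB2 were plated overnight at 37C, then dosed with compounds plus a stimulation mix containing 100uM IBMX and 25uM Ro-20-1724 for 0.5hr at room temperature. cAMP was measured by HTRF competition, 1hr.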

The nature of assay [15]: p53 small molecule agonists, cell-based qHTS assay: qHTS cell viability counter screen (AID 1963581). Note: nearly all actives have a fitted effect of over 45% in size. Note: potency is the fitted concentration of half-maximal effect. Summed up:
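HCT-116 p53RE-bla cells, 4,000/well, plated 5 h before compound pin transfer; 16 h at 37 C; bla substrate 2 h RT; then CellTiter-Glo, 30 min RT, luminescence.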

For assay [16], the target named is 5-hydroxytryptamine receptor 2A (Homo sapiens) (UniProt P28223). As to the kind of experiment: 5-hydroxytryptamine receptor 2A (HTR2A) small molecule antagonists, cell-based qHTS assay (AID 1963586). Note: nearly all actives have a fitted effect of over 45% in size. Summed up:
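Antagonist-mode intracellular calcium assay: DOI (4 nM) added after 5 min compound pre-incubation at room temperature to dye-loaded HTR2A-CHO cells. Fluorescence followed for 3 min, sampled every second.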

For assay [17] the target is unchanged. Briefly: 5-hydroxytryptamine receptor 2A (HTR2A) small molecule agonists, cell-based qHTS assay (AID 1963587). Note: nearly all actives have a fitted effect of over 30% in size. Note: potency is the fitted concentration of half-maximal effect. Summed up: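 CHO cells stably expressing human HTR2A, plated 18 h, loaded with calcium dye 1 h at 37 C. Agonist mode: compounds added and intracellular calcium fluorescence recorded kinetically for 2 min at 1 sec intervals.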
The nature of assay [18]: cAMP Responsive Elements (CRE) small molecule agonists, cell-based qHTS assay (AID 1963590). Summed up:
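HEK 293T CRE-bla, 2,000 cells/well, 18 h preincubation 37 C/5% CO2; cpds (DMSO) pinned, 3 h; LiveBLAzer B/G FRET substrate, 2 h RT.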

Assay [19] is described as follows: p53 small molecule agonists, cell-based qHTS assay (AID 1963582; active = well fitted activation curve with a large enough effect in the signal ratio in the repeat runs, not every such curve was filed as active; the % refers to the signal ratio). Summed up:
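Reporter line: p53RE-bla. Pre-incubation 5 h, 37 C, 5% CO2; compound (DMSO, pin tool) 16 h, 37 C; B/G FRET substrate 2 h RT; fluorescence intensity read.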

Assay [20] in a line: p53 small molecule agonists, cell-based qHTS assay with human liver microsomes (AID 1963577). Summed up: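 Cells carrying a p53-responsive bla reporter were rested 5 h (37 C, 5% CO2) before compound transfer. Human liver microsomes plus NADPH, 0.5 mg/mL final apiece, supplied metabolism during the 16 h 37 C exposure.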

From PubChem BioAssay (Tox21) come the findings set out here.

Structures are written as SMILES. Records with an inconclusive call do not appear. Activity calls are given as the source filed them. Unless noted, calls come from the whole dose curve.

Sequence of KiSS-1 receptor (Homo sapiens) (Q969F8 whole entry, looked up): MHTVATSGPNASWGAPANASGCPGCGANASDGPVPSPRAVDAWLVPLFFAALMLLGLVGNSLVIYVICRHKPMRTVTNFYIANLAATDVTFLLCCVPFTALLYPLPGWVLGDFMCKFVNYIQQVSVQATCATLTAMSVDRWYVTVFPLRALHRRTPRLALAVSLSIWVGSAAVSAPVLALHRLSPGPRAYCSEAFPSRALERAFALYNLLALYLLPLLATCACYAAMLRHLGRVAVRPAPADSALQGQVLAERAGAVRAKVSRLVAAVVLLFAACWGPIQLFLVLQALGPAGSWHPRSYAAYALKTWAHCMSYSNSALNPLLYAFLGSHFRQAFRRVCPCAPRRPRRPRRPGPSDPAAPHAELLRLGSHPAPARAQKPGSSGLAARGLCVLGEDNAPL
Sequence of Beta-2 adrenergic receptor (Homo sapiens) (P07550 whole entry, looked up): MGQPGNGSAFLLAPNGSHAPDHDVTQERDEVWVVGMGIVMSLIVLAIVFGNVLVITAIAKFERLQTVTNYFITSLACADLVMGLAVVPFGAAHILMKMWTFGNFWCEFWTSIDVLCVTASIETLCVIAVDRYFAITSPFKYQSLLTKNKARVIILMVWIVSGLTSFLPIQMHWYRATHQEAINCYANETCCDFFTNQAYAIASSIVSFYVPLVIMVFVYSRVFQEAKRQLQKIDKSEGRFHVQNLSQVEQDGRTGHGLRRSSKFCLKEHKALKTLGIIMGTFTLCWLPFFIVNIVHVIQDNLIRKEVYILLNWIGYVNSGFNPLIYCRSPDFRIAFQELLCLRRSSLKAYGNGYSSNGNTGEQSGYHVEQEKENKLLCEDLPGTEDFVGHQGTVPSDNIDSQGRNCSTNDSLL
Sequence of Muscarinic acetylcholine receptor M1 (Homo sapiens) (P11229 whole entry, looked up): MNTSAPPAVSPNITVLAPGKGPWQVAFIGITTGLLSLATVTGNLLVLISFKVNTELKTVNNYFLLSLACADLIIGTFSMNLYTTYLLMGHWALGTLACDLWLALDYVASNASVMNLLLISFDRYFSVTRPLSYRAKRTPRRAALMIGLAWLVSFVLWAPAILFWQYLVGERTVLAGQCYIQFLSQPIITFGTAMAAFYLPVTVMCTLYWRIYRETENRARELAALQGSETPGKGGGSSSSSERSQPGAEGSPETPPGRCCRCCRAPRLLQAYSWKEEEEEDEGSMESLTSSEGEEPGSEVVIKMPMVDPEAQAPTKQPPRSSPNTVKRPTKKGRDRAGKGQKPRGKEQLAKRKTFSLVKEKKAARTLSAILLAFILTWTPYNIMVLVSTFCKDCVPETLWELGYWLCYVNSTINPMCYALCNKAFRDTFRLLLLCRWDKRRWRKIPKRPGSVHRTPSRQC
Sequence of D(2) dopamine receptor (Homo sapiens) (P14416 whole entry, looked up): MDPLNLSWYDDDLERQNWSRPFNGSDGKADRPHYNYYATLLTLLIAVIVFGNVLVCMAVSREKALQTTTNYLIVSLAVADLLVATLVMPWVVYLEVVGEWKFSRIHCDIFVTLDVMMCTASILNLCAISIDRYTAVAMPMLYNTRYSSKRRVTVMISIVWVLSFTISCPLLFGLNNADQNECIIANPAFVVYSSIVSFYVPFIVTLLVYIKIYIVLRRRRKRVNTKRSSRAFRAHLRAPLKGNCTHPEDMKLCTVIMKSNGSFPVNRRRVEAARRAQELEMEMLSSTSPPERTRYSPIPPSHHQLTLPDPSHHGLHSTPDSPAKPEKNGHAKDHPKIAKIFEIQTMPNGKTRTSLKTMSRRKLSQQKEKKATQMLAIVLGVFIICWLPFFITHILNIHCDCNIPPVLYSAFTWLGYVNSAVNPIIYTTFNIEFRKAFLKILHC
Sequence of 5-hydroxytryptamine receptor 2A (Homo sapiens) (P28223 whole entry, looked up): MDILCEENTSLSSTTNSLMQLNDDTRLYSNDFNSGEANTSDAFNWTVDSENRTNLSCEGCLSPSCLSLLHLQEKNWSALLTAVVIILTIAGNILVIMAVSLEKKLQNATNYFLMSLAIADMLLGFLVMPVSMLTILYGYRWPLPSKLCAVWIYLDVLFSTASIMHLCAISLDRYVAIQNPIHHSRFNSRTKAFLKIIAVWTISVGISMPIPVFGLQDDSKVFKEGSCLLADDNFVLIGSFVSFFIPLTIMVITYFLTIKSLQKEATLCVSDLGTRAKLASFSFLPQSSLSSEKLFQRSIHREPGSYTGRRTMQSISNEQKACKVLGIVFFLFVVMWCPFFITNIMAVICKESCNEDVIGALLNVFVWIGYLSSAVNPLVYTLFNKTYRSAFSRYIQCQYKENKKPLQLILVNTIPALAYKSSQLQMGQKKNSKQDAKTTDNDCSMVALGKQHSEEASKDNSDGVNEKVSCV
Sequence of Gonadotropin-releasing hormone receptor (Homo sapiens) (P30968 whole entry, looked up): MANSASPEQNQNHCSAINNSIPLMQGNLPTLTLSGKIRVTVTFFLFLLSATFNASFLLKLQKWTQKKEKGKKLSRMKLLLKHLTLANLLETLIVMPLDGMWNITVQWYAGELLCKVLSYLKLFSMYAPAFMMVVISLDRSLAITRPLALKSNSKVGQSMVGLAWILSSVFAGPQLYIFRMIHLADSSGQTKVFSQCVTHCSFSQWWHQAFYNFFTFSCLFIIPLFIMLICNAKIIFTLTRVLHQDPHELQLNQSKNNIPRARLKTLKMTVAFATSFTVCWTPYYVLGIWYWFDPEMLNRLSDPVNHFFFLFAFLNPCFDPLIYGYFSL

For `Nc1ccc(Cl)cc1C(=O)c1ccccc1`, the Potency result in assay [1], in [2], in assay [3], in assay [4], in [5] and in [6] was “inactive” throughout. The Potency entry in assay [7], in [8], in assay [9], in assay [10] and in assay [11] was “inactive” throughout.

In the case of `CN(C)[C@@H]1C(=O)C(C(N)=O)=C(O)[C@@]2(O)C(=O)C3=C(O)c4c(O)ccc(Cl)c4[C@@](C)(O)[C@H]3C[C@@H]12`, the Potency entry in [1], in assay [2], in assay [3], in [4], in assay [5] and in assay [12] was “inactive” each time. For the same compound, the Potency result in assay [13], in assay [14] and in [11] was “inactive” in each case.

With `[F][Sn]([c]1ccccc1)([c]1ccccc1)[c]1ccccc1`, the Potency in assay [1] was 0.545 µM (active); in assay [2] it was 34.7 µM (active); in assay [12], 2.29 µM (active); in [13], 11.5 µM (active); in assay [15] it was 2.89 µM (active); in [11], 2.73 µM (active). Further, the Potency result in assay [3], in [4], in [5], in assay [16] and in [9] was “inactive” in each case.

With `Clc1ccccc1`, the Potency result in [1], in assay [2], in assay [3], in assay [4], in [12] and in assay [13] was “inactive” each time. Further, the Potency entry in assay [15], in assay [17], in [6], in assay [18], in assay [9] and in assay [14] was “inactive” in each case. The Potency entry in assay [10] and in assay [11] was “inactive” throughout.

`CCOC(=O)Cc1ccccc1`: the Potency entry in assay [1], in assay [2], in assay [3], in assay [4], in assay [12] and in assay [13] was “inactive” throughout. Moreover, the Potency entry in assay [15], in assay [16], in [17], in [6], in assay [7] and in [18] was “inactive” in each case. Also, the Potency result in [8], in [9], in assay [10] and in assay [11] was “inactive” in each case.

As to `ClC1=C(Cl)[C@]2(Cl)[C@H]3[C@H]([C@@H]4C=C[C@H]3C4)[C@@]1(Cl)C2(Cl)Cl`, the Potency result in assay [1], in assay [2], in [3], in assay [4], in [12] and in assay [13] was “inactive” in each case. In addition, the Potency result in assay [15], in assay [19], in assay [16], in assay [17], in [6] and in [7] was “inactive” throughout. The Potency entry in assay [18], in assay [8], in assay [9], in [10] and in assay [11] was “inactive” each time.

As to `CCOP(=S)(NC(C)C)Oc1ccccc1C(=O)OC(C)C` (stereo not drawn), the Potency entry in [1], in assay [2], in assay [3], in [4], in assay [12] and in assay [13] was “inactive” each time. The Potency result in assay [15], in [16], in assay [17], in assay [6], in [7] and in assay [9] was “inactive” throughout. Moreover, the Potency entry in assay [10] and in [11] was “inactive” each time.

In the case of `O=C(N[C@@H]1N=C(c2ccccc2F)c2cccc3c2N(CC3)C1=O)c1cc2ccccc2[nH]1`, the Potency entry in assay [1], in assay [20], in assay [5], in [13], in assay [15] and in assay [6] was “inactive” in each case. Besides, the Potency entry in [7], in assay [18], in [8], in assay [9], in [14] and in assay [10] was “inactive” in each case. Further, the Potency in [2] is 4.25 µM (active); in [3], 15.1 µM (active); in assay [17], 13.4 µM (active).

As to `O=C1CN=C(c2ccccc2)c2cc([N+](=O)[O-])ccc2N1`, the Potency result in [1], in [2], in assay [3], in [4], in [12] and in assay [15] was “inactive” throughout. The Potency entry in assay [18], in [8], in [9], in [10] and in assay [11] was “inactive” throughout.
